Assay outcomes (PubChem BioAssay)
ssDAF-12 act: activators of S. stercoralis DAF-12 nuclear receptor. activation, % at 6.8 µM. 370,000 compounds, 1% hits. HEK293 ssDAF-12/GRIP1 lit1-tk-luc reporter, luminescence; % of 3 µM dafachronic acid response;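 active = activation above the mean over all tested compounds plus 3 SD, cut at about 0.9% in these data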;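 note: 0% = DMSO-only wells and 100% = 3 µM delta7-dafachronic acid wells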
DAX1 inh-1: DAX1 (NR0B1) inhibition, primary screen; 370,000 compounds, 1.1% hits; HEK293T StAR-luciferase reporter, SF-1/DAX-1 repression relief; inhibition, % at 6.8 µM;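 active = inhibition above the mean over all tested compounds plus 3 SD, cut at about 3.6% in these data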;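 note: 0% = DAX-1 cells with DMSO and 100% = cells lacking DAX-1 with DMSO; higher inhibition means more luminescence from relief of DAX-1 repression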
hgDAF-12 ag: activates the H. glycines DAF-12 receptor ligand-binding domain. HEK293 GAL4-hgDAF12 UAS-luciferase reporter, agonist luminescence; normalized to butyrate control. activation, % at 6.8 µM. 370,000 compounds, 1.8% hits. AID 687014;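 active = activation above a cutoff set at the mean of all screened compounds plus 3 SD, cut at about 10% in these data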;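 note: 0% = DMSO wells and 100% = sodium butyrate wells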
SMARCA2 activ: activators of SMARCA2 function; MG213 cells, MMTV-luciferase reporter, dexamethasone, overnight; activation, % at 9.1 µM; 370,000 compounds, 1% hits; in the data active = activation above about 7.8%;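 note: 0% = vehicle wells and 100% = reference activator wells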
DAX1 inh-2: NR0B1 (DAX1) inhibition | HEK293 Gal4-DAX1 luciferase reporter, luminescence | 340,000 compounds, 0.99% hits | P51843 | AID 504766 | inhibition, % at 6.75 µM;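 active = inhibition above the mean over all tested compounds plus 3 SD, cut at about 4.2% in these data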;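 note: 0% = DAX1-transfected cells with DMSO and 100% = empty-vector control cells with DMSO; inhibition shows as a rise in luminescence from relieved DAX1 repression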
Target sequence (P51843 207-470 limits assumed): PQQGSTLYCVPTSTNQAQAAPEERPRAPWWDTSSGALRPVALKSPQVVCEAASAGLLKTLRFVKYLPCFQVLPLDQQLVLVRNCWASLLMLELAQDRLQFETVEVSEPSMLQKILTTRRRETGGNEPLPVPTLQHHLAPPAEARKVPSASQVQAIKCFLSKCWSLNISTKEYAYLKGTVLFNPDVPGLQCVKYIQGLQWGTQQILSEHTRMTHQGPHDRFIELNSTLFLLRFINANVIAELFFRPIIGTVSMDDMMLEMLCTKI
hcDAF-12 act: H. contortus DAF-12 activation, primary screen; HEK293 hcDAF-12 lit1-tk-luc reporter, luminescence; 0% DMSO, 100% Δ7-dafachronic acid; activation, % at 6.8 µM; 370,000 compounds, 1.4% hits;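 active = activation above the mean of all tested compounds plus 3 SD, cut at about 5.5% in these data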;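 note: 100% = response to 3 µM Δ7-dafachronic acid high control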
SMARCA2 conf: confirmation of SMARCA2 (BRM) function activators. shares compounds with SMARCA2 activ. MG213 cells, MMTV-luciferase with dexamethasone, luminescence, overnight; MG213 cells expressing E1A, Rb sequestered; DMSO wells 0%, reference activator 100%. activation, % at 9.1 µM. 3,500 compounds, 30% hits. AID 652260;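 active = activation above its plate's cutoff, the mean activation of tested wells plus 3 SD, cut at about 7.9% in these data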
VP16 Luc act: GAL4-VP16 reporter activation counter-screen; HEK293 GAL4-VP16 pG5luc reporter, luciferase luminescence; scaled: DMSO wells 0%, SAHA wells 100%; activation, % at 9.1 µM; 3,500 compounds, 41% hits; shares compounds with SMARCA2 activ; AID 686939;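 active = activation above the solvent-only control well mean plus 3 SD, averaged across control plates, cut at about 5.2% in these data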
* = called active by the depositor; · = no result given. Rows were chosen to be rich in hits. Some 4.8% of all compounds tested hit in one or more screens of this group.

SMILES	ssDAF-12 act	DAX1 inh-1	hgDAF-12 ag	SMARCA2 activ	DAX1 inh-2	hcDAF-12 act	SMARCA2 conf	VP16 Luc act
CCN1CCCC1CNC(=O)c1ccc2c(c1)NC(=O)/C(=C\c1ccc(OC)c(OC)c1)S2 (stereo unspecified)	-1	1	3	8.6*	2	0	12*	0
Cc1ccnc(NC(=O)c2cccc3ccccc23)c1	-1	2	5	11*	0	1	3	2
O=C1NC(=O)/C(=C\c2ccc(O)cc2O)S1	-1	1	6	13*	1	0	6	3
N/C(=N\OC(=O)c1ccc2c(c1)OCO2)c1cccc([N+](=O)[O-])c1	-1	0	3	9.9*	0	3	12*	9.4*
O=C(OCc1c(-c2ccccc2)ncc2ccccc12)N1CCOCC1	-2	0	1	9.6*	0	-2	7	2
O=C(Nc1cccnc1)c1ccccc1Oc1ccccc1	0	-1	3	0	-1	3	·	·
CCOc1ccc(NS(=O)(=O)c2ccc(NS(C)(=O)=O)cc2)cc1	-1	0	-1	0	1	-1	·	·
Cc1ccc(N=C2NC(=O)CC(C(=O)Nc3ccc4c(c3)OCO4)S2)cc1 (stereo unspecified)	-1	-1	3	2	0	0	·	·
COC(=O)c1ccc(N/C=C\C(=O)c2ccc3c(c2)OCO3)cc1	-1	1	-2	2	1	0	·	·
O=C(c1cnn(-c2ccccc2)c1)c1ccc2ccccc2c1O	0	2	5	0	2	1	·	·
CN1CCOc2cc(S(=O)(=O)Nc3ccc(F)cc3)ccc21	-2	-2	-1	0	-1	-2	·	·
Cc1ccc(NC(=O)c2cnccn2)c(Br)c1	0	1	9	10*	1	0	8	6.2*
CCOc1ccc(Cl)cc1/C=C1/C(=O)ON=C1C	0	0	0	8.0*	1	0	5	1
COc1cc(S(=O)(=O)N2CCOCC2)cc(C(=O)c2nccn2C)c1OC	-2	0	0	9.3*	0	-3	-1	2
COc1cccc(C(=O)NCC(=O)N/N=C/c2ccc3c(c2)OCO3)c1	0	0	1	8.0*	-1	-1	2	0
N#Cc1cc(Oc2cccc3cccnc23)c(-n2nnc3ccccc32)cc1C#N	-1	-1	-1	14*	-2	0	2	0
CCCc1cc(=O)c2ccc(OC/C(C)=N/O)cc2o1	-2	0	1	8.5*	2	1	3	2
O=C(NCCSc1ccccc1)c1ccccc1Cl	0	3	15*	8.7*	1	1	8.7*	8.8*
Cc1ccc(NN2C(=O)C=C(c3ccc(Cl)cc3)C2=O)cc1	-1	-1	-2	1	-1	4	·	·
Cc1occc1C(=O)N/N=C/C=C\c1ccccc1[N+](=O)[O-]	-1	0	5	8.9*	·	-1	-3	1
COc1ccc(CC(NC(C)=O)C(=O)NC2CCN(c3nc(C)cc(C)c3C#N)CC2)cc1OC (stereo unspecified)	-1	-1	3	15*	0	-2	3	0
CCOc1ccc(C(=O)NCC(=O)OCc2c(C)noc2C)cc1	-2	0	-1	-2	3	0	·	·
O=C(Nc1ccccc1)Nc1ccc2ocnc2c1	-1	0	6	0	1	1	·	·
CNc1cccc(-c2ccc(N3CCN(C)CC3)nc2)n1	0	2	9	9.1*	·	2	12*	7.7*
CCN(CC)CCCNc1nc2ccccc2c2nc(-c3ccncc3)nn12	0	1	10	23*	1	4	35*	0
SMILES	ssDAF-12 act	DAX1 inh-1	hgDAF-12 ag	SMARCA2 activ	DAX1 inh-2	hcDAF-12 act	SMARCA2 conf	VP16 Luc act
Cc1cc([N+](=O)[O-])cc([N+](=O)[O-])c1NCC(C)C	0	-1	-4	0	·	-2	·	·
CN1CCN(c2ccc(-c3ccc4ccccc4n3)cc2)CC1	-4	-4	-18	-11	-5	-8	·	·
O=C(COc1ccc(F)cc1Br)N1CCc2ccccc21	0	3	11*	12*	2	1	6	14*
Cc1cc(S(=O)(=O)N2CCC3(CC2)OCCO3)c(C)cc1Cl	-1	-1	0	12*	1	-1	-3	1
CCOC(=O)C/C(C)=N/NC(=O)CN(c1ccc(Br)cc1)S(=O)(=O)c1ccccc1	-1	-1	-2	-4	4	-1	·	·
c1ccc(CSc2nnc(NC3CCCCC3)s2)cc1	0	3	12*	16*	4	1	6	8.6*
COCCNC(=O)C(=O)N/N=C/c1ccccc1C(F)(F)F	-1	0	3	11*	0	-2	0	2
C/C(CC(=O)Nc1ccc(Cl)c(C(F)(F)F)c1)=N\NC(=O)c1cccc(O)c1	-2	-1	0	10*	0	1	0	1
CC(=O)c1cc(C#N)c(Oc2ccc(Cl)cc2Cl)nc1C	-1	1	-1	0	0	0	·	·
OC(COc1ccc2cc(Br)ccc2c1)Cn1ccnc1 (stereo unspecified)	-1	-1	3	-2	-1	-2	·	·
CNC(=O)N(O)C1N(/N=C/c2ccccc2F)C(=S)SC1(C)C (stereo unspecified)	0	0	-2	-3	1	-2	·	·
Cc1ccc(OCc2nc(-c3ccccc3)no2)c(C)c1	0	3	9	4	2	4	·	·
Cc1cc(C(=O)COC(=O)c2ccc(Br)o2)c(C)n1C	0	0	6	9.7*	0	1	15*	6.5*
CCC(=O)Nc1ccc(NC(=O)C23CC4CC(CC(C4)C2)C3)cn1	-1	0	6	-2	3	2	·	·
COc1ccc2nc3cc(Cl)ccc3c(Nc3cc(CN4CCCC4)c(O)c(CN4CCCC4)c3)c2n1	0	4.3*	-6	68*	·	2	256*	3
CN(C(=O)c1ccco1)c1nc(-c2ccc(F)cc2)cs1	0	2	8	9.3*	5.2*	4	8.0*	7.6*
COc1cccc(-c2cc(C(=O)NCc3ccco3)no2)c1	-1	2	9	8.4*	0	2	7	11*
